Results published in PubChem BioAssay.
The source made the active and inactive calls.

How the values were obtained:
[1] = small molecules captured by biotinylated probe aFSTL3 – biochemical, small-molecule microarray, fluorescence 635/667, stem cell growth factor project, primary screen (AID 1064); conditions: higher = more signal;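 also: measures binding of the biotinylated anti-FSTL3 antibody to printed compounds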
[2] = binders from COS7 lysate, DM2A8 probe, primary screen, torsin A project, cell lysate, small-molecule microarray, fluorescence 635/667 (AID 1065); conditions: higher = more signal, COS7 lysate expressing mutant human TOR1A
[3] = small molecules captured by biotinylated probe aFGF2 – biochemical, small-molecule microarray, fluorescence 635/667, stem cell growth factor project, primary screen (AID 1067); conditions: higher = more signal;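 also: measures binding of biotinylated aFGF2 protein to printed compounds on slides; z-score merges feature fluorescence and signal-to-noise across triplicate slides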
[4] = small molecules captured by biotinylated probe aFGF10 – biochemical, small-molecule microarray, fluorescence 635/667, stem cell growth factor project, primary screen (AID 1071); conditions: higher = more signal;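 also: score merges 667 nm spot intensity and signal to noise from triplicate slides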
[5] = molecular target: Neurogenic locus notch homolog protein 2 (Homo sapiens) (UniProt Q04721); assay: small molecules binding Notch2 protein – biochemical, small-molecule microarray, 635 nm fluorescence, stem cell growth factors, primary screen (AID 1073); conditions: higher = more signal
Sequence of Neurogenic locus notch homolog protein 2 (Homo sapiens) (Q04721 whole entry, looked up, canonical isoform): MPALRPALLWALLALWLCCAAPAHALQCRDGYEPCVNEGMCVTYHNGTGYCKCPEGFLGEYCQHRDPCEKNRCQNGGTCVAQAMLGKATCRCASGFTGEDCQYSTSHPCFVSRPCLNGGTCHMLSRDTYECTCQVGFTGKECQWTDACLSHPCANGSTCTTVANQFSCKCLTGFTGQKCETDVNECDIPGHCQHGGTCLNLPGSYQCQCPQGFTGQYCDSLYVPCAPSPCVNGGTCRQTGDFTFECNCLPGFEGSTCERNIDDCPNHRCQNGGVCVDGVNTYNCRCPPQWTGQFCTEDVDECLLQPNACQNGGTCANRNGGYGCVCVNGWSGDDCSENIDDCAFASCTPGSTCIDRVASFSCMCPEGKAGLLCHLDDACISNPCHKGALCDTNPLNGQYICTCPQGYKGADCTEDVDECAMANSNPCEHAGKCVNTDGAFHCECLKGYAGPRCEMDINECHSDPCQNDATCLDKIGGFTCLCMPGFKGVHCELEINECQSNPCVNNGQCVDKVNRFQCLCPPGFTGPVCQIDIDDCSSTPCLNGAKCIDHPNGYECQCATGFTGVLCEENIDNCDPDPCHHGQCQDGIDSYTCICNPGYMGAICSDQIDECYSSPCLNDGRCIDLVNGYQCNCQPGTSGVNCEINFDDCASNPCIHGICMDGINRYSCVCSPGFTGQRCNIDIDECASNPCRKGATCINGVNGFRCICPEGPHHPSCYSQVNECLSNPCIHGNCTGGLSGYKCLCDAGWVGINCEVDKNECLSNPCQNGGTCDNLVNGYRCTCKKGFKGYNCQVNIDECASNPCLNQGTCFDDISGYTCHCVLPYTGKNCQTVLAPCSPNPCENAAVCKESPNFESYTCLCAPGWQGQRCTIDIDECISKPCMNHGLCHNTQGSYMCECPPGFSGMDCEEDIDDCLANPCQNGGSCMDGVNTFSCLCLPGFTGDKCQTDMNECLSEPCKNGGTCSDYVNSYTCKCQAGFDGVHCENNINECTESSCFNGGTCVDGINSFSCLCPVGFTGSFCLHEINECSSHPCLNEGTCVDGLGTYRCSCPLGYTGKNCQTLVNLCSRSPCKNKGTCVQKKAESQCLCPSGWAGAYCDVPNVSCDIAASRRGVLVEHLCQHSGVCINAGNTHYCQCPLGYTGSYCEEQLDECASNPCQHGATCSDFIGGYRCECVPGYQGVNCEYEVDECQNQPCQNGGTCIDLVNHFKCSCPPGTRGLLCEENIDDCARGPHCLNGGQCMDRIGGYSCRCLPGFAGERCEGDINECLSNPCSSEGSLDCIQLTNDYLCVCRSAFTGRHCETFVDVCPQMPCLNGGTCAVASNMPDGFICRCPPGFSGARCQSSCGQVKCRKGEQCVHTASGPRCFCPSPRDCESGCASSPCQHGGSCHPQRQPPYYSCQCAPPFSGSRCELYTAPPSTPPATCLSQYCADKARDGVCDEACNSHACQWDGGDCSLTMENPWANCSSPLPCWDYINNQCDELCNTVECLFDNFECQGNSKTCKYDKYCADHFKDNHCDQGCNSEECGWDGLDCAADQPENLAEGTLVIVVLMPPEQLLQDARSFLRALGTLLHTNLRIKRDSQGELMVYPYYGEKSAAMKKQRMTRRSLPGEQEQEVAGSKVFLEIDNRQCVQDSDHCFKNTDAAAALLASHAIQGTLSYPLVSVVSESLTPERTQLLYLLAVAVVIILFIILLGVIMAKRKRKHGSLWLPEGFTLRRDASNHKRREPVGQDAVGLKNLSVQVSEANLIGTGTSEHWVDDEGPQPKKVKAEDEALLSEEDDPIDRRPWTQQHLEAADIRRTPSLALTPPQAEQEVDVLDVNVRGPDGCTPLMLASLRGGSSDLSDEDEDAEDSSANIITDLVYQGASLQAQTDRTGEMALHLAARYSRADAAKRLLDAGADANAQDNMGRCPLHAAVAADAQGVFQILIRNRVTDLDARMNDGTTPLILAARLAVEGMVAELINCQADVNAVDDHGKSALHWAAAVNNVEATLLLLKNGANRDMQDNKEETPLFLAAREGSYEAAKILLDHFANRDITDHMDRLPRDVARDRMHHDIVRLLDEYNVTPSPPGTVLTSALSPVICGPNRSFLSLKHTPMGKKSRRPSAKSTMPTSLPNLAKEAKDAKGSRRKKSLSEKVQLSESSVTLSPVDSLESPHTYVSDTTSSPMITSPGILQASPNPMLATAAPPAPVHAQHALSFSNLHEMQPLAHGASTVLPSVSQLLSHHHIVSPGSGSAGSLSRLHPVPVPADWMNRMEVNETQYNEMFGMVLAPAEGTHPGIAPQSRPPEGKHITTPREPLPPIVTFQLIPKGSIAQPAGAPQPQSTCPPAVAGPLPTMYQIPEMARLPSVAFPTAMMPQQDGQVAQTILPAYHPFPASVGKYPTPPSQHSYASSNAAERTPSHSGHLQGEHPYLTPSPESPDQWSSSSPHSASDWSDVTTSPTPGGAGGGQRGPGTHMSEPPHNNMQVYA

[6] = molecular target: Pro-neuregulin-1, membrane-bound isoform (Homo sapiens) (UniProt Q02297); assay: small molecules binding neuregulin-1 protein – biochemical, small-molecule microarray, fluorescence 635/667, psychiatric disease protein project, primary screen (AID 1075); conditions: NRG1 binding, 635 nm fluorescence, higher = more signal;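 also: score combines 667 nm spot fluorescence with signal to noise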
Sequence of Pro-neuregulin-1, membrane-bound isoform (Homo sapiens) (Q02297 whole entry, looked up, the tested form may be a part, canonical isoform): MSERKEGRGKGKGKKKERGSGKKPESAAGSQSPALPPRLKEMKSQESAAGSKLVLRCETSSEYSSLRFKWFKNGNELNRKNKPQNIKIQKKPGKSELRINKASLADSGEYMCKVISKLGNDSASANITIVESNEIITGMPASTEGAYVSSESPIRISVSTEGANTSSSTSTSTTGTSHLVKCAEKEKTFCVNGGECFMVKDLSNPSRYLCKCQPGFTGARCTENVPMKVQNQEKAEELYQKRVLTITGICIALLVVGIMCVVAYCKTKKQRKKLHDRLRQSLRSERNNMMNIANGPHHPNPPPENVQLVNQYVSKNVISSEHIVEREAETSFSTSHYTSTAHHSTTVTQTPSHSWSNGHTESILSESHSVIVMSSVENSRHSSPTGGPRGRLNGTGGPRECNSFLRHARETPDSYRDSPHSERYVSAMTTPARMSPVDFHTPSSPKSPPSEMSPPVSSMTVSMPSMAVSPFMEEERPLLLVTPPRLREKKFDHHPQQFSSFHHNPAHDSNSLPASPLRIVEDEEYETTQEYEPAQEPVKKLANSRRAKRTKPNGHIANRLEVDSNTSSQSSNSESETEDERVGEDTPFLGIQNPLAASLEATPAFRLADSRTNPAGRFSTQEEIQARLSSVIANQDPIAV

[7] = test system: Neuregulin-1 EGF-like domain; assay: small molecules binding NRG1 EGF domain – biochemical, small-molecule microarray, 635 nm fluorescence, primary screen (AID 1081); conditions: higher = more signal;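 also: binding of the protein to compounds printed on small-molecule microarray slides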
[8] = FRG1 expression reporter modulators in myotubes – cell-based, C2C12 myotubes, firefly/Renilla luciferase, luminescence, FRG1 inhibition for FSHD, primary screen (AID 1084); conditions: FRG1 promoter luciferase, higher = more signal, called active from +8 up or from −8 down
[9] = small molecules captured by biotinylated probe aFST – biochemical, small-molecule microarray, fluorescence 635/667, stem cell growth factor project, primary screen (AID 1086); conditions: higher = more signal;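 also: score merges 667 nm fluorescence with signal-to-noise of each printed compound spot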
[10] = binders of probe aHhip on microarray, primary screen, stem cell growth factor project, biochemical, small-molecule microarray, fluorescence 635/667 (AID 1087); conditions: higher = more signal;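 also: score merges spot fluorescence at 667nm with spot signal to noise ratio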
[11] = test system: PRMT1 (protein arginine N-methyltransferase 1); assay: small molecules binding arginine methyltransferase PRMT1 – biochemical, small-molecule microarray, 635 nm fluorescence, primary screen (AID 1088); conditions: higher = more signal;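 also: binding of Prmt1 protein to compounds spotted on small-molecule microarray slides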
[12] = growth effects on S. cerevisiae YJM789 – YJM789 clinical isolate, OD600, 24 h, basal, primary screen (AID 1089); conditions: higher = more signal, called active from +8 up or from −8 down;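 also: growth of clinical yeast isolate S. cerevisiae YJM 789 seeded 1000 cells per well; test concentration not given here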
[13] = S. pombe growth modifiers, basal conditions – strain 972, OD600, 24 h, no modulator, primary screen (AID 1090);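 also: basal condition with compound alone and no growth modifier present; test concentration not given here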; conditions: S. pombe 972 growth, higher = more signal, called active from +8 up or from −8 down
[14] = budding yeast growth modifiers under rapamycin – strain BY4716, OD600, 96 h, primary screen (AID 1091); also: test concentration not given here; conditions: S. cerevisiae BY4716 + rapamycin, higher = more signal, called active from +8 up or from −8 down
[15] = molecular target: Torsin-1A-interacting protein 2 (Homo sapiens) (UniProt Q8NFQ8); assay: small molecules binding lysate-expressed LULL1 – cell lysate, human LULL1 lysate, 635/667 nm fluorescence, primary screen (AID 1092); conditions: small-molecule microarray, hLULL1 lysate binding, 635 nm fluorescence; higher = more signal;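 also: probe is lysate of COS7 cells overexpressing human LULL1; score merges per-feature 667 nm fluorescence with signal-to-noise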
Sequence of Torsin-1A-interacting protein 2 (Homo sapiens) (Q8NFQ8 whole entry, looked up): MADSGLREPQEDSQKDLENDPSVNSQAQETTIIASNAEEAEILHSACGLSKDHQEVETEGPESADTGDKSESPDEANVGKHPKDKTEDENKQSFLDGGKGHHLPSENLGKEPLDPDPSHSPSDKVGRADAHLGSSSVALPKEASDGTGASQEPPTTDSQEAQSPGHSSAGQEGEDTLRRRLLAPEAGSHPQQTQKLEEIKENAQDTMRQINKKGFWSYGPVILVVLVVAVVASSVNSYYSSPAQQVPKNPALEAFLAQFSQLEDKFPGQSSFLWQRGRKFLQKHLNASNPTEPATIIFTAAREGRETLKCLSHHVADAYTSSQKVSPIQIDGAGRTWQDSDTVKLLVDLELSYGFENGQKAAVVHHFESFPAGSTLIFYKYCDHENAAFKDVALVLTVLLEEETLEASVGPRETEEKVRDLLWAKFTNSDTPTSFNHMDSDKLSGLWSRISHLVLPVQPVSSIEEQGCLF

[16] = optical density change of DRC41 E. coli – strain DRC41, OD650, 24 h, E. coli filamentation project, primary screen (AID 1093);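 also: MC1000 strain lacking acrAB efflux and sulA so SOS filamentation is blocked; test concentration not given here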; conditions: E. coli DRC41 growth, higher = more signal, called active from +8 up or from −8 down
[17] = probe aLefty2 binding to arrayed compounds – biochemical, biotinylated probe, 635/667 nm fluorescence, primary screen (AID 1094); conditions: small-molecule microarray, higher = more signal;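 also: score merges spot fluorescence near 667 nm with spot signal-to-noise ratio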
[18] = test system: Noggin (protein binding on small-molecule microarray); assay: small molecules binding Noggin protein – biochemical, 635/667 nm fluorescence, primary screen (AID 1095); conditions: 635 nm fluorescence, higher = more signal;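 also: score merges 667 nm feature fluorescence with signal to noise over triplicate slides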
[19] = molecular target: Neurogenic locus notch homolog protein 3 (Homo sapiens) (UniProt Q9UM47); assay: small molecules binding NOTCH3 protein – biochemical, 635/667 nm fluorescence, primary screen (AID 1096); conditions: small-molecule microarray, 635 nm fluorescence, higher = more signal
[20] = probe aEGFR binding to arrayed compounds – biochemical, biotinylated probe, 635/667 nm fluorescence, primary screen (AID 1097); conditions: small-molecule microarray, higher = more signal;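 also: probe is a biotinylated anti-EGFR antibody binding compounds printed on slides; score combines fluorescence near 667 nm and signal to noise of each spot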

Row | SMILES | composite z-score [1] | composite z-score [2] | composite z-score [3] | composite z-score [4] | composite z-score [5] | composite z-score [6] | composite z-score [7] | z-score [8] | composite z-score [9] | composite z-score [10] | composite z-score [11] | z-score [12] | z-score [13] | z-score [14] | composite z-score [15] | z-score [16] | composite z-score [17] | composite z-score [18] | composite z-score [19] | composite z-score [20]
1 | CC(C)(C)N1CC=CC23O[C@@H]4/C=C\CCCOC(=O)C4[C@H]2C(=O)N(CCCCCO)[C@@H]3C1=O (stereo not given in full) | 1.26 | -0.406 | -0.227 | -0.668 | -0.545 | -0.229 | -0.448 | -0.106 (inactive) | -1.09 | 0.176 | -0.981 | -0.143 (inactive) | 0.0289 (inactive) | -0.635 (inactive) | 0.389 | -0.938 (inactive) | -0.114 | -1.48 | -0.457 | -0.289
2 | COc1ccc(NN2C(C(O)c3ccc(I)cc3)C=CC3C(=O)N(C4CCCCC4)C(=O)C32)cc1 (stereo not given) | 0.0109 | 0.813 | -0.0024 | 0.896 | 1.39 | 1.02 | 1.04 | -0.21 (inactive) | 1.61 | 0.245 | 1.55 | 0.147 (inactive) | 1.26 (inactive) | 0.801 (inactive) | 3.04 | -0.0155 (inactive) | 0.109 | 0.715 | 1.03 | 0.257
3 | [N-]=[N+]=Nc1ccccc1C[C@]1(C(=O)N2CCOCC2)N=C(c2ccc(OCCCO)cc2)O[C@H]1c1ccccc1N=[N+]=[N-] | -0.214 | 1.05 | 0.119 | 0.499 | 1.5 | 1.68 | 1.36 | -2.32 (inactive) | 1.53 | -0.0237 | 1.53 | -3.46 (inactive) | -10.9 (active) | 2.91 (inactive) | 3.39 | 1.2 (inactive) | 0.166 | 1.61 | 1.04 | -0.0211
4 | COCCOC(=O)N1C(=O)[C@@]2(c3cc(C#CCCO)ccc31)[C@H](c1ccc(OCCO)cc1)N1[C@H](c3ccccc3)[C@H](c3ccccc3)OC(=O)[C@H]1[C@@H]2C(=O)N1CCCCCCC1 | 3.17 | 1.15 | 0.487 | 1.08 | 1.37 | 1.65 | 1.16 | 0.278 (inactive) | 2.65 | 3.2 | 1.54 | 0.869 (inactive) | 0.277 (inactive) | 3.69 (inactive) | 2.82 | -0.405 (inactive) | 1.62 | 1.49 | 1.04 | 0.611
5 | COc1ccc([Si](C)(C)[C@H]2[C@H](CCO)O[C@@]3(C(=O)N(Cc4ccc(NC(=O)[C@H](C)O)cc4)c4ccccc43)[C@@H]2C)cc1 | -0.184 | 0.485 | -0.0508 | 0.663 | 1.19 | 1.54 | 1.19 | -4.06 (inactive) | 0.292 | 0.0401 | 1.58 | 2.39 (inactive) | -1.36 (inactive) | 4.78 (inactive) | 2.19 | 1.38 (inactive) | -0.142 | 0.862 | 0.762 | 0.0337
6 | C=CCNC(=O)[C@H]1[C@@H]2C(=O)O[C@@H](c3ccccc3)[C@@H](c3ccccc3)N2[C@@H](c2ccccc2OCCO)[C@]12C(=O)N(C(=O)OCCOC)c1ccc(C#Cc3ccc(OC)cc3)cc12 | 0.0122 | 0.633 | 0.0074 | 0.668 | 0.615 | 1.33 | 1.21 | 1.34 (inactive) | 0.101 | -0.0645 | 1.55 | 2.2 (inactive) | 0.823 (inactive) | 6.52 (inactive) | 2.94 | 0.769 (inactive) | -0.0998 | 0.173 | 0.647 | -0.092
7 | COC(=O)[C@@]1(Cc2ccc(F)cc2)[C@H]2c3cc(C(=O)N(C)C)n(C)c3C[C@H]2CN1C(=O)c1ccccc1 | -0.187 | -0.609 | 0.0364 | 1.08 | 1.58 | 1.12 | 1.16 | 0.736 (inactive) | 0.229 | 0.0677 | -0.97 | 0.0108 (inactive) | 0.476 (inactive) | 0.08 (inactive) | 2.54 | -0.339 (inactive) | 0.519 | -0.608 | 0.381 | 0.383
8 | COC(=O)C[C@H]1O[C@@]2(C[C@@H]1[Si](C)(C)C)C(=O)N(C)c1ccccc12 | -0.469 | 0.105 | -0.129 | 0.487 | 0.833 | 0.22 | 0.672 | -0.933 (inactive) | 0.607 | -0.0645 | 0.447 | -2.53 (inactive) | -2.4 (inactive) | -1.5 (inactive) | 1.2 | 1.62 (inactive) | -0.15 | 0.297 | 0.764 | 0.0747
9 | COC(=O)[C@@]1(Cc2ccc(F)cc2)[C@H]2c3cc(C(=O)N4CCCC4)n(Cc4cc(F)cc5c4OCOC5)c3C[C@H]2CN1C(=O)c1ccccc1 | 0.653 | -0.622 | 0.13 | 0.816 | 1.75 | 1.69 | 0.102 | 0.869 (inactive) | 1.56 | 0.0759 | 0.272 | 0.494 (inactive) | 1.57 (inactive) | 3.33 (inactive) | 0.423 | -0.0269 (inactive) | 0.299 | 0.739 | 1.12 | 0.36
10 | C=CCC(OC(C)=O)[C@@H]1[C@@H](N(Cc2ccc(-c3cccc(C(F)(F)F)c3)o2)C(=O)c2ccc(-c3ccccc3)cc2)c2cc(OCCCO)ccc2N1C(=O)c1ccc2ccccc2c1 (stereo not given in full) | -0.071 | -0.651 | -0.105 | -0.117 | 0.311 | -0.0973 | -0.373 | -0.274 (inactive) | 0.543 | -0.0618 | -1.39 | 0.729 (inactive) | 1.16 (inactive) | 0.136 (inactive) | 0.254 | -0.28 (inactive) | -0.0485 | 0.28 | 0.461 | -0.0828
